# Source: PubChem BioAssay
# The source made the active and inactive calls.
# Assays:
# [1] = tested on: Wnt5a (protein binding on small-molecule microarray); assay: Wnt5a binders on small-molecule microarray, primary screen, biophysical, 635/667 nm fluorescence (AID 1142); conditions: 635 nm fluorescence, higher = more signal;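 also: fluorescence read at 667 nm with signal to noise per printed feature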
# [2] = cell viability in Huh7 cells, primary screen, cytotoxicity control for HCV replication inhibitor project, CellTiter-Glo luminescence, basal, 48 h (AID 1143); conditions: Huh7 HCV replicon, higher = more signal, called active from +8 up or from −8 down;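 also: Huh7 hepatoma cells carrying a hepatitis C replication reporter with no stimulus; test concentration not given here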
# [3] = CREB reporter modulators without forskolin, primary screen, cell-based, PC12, CRE-LacZ reporter, unstimulated (AID 1145); conditions: no forskolin, luminescence, 4.5 h, higher = more signal, called active from +8 up or from −8 down
# [4] = CREB reporter modulators under forskolin, primary screen, cell-based, PC12, CRE-LacZ reporter, forskolin-stimulated (AID 1146); conditions: luminescence, 4.5 h, higher = more signal, called active from +8 up or from −8 down;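 also: PC12 cells with 6xCRE LacZ reporter stimulated by forskolin 10 µM; beta-galactosidase reporter signal reflecting CREB driven transcription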
# [5] = target: Streptavidin (Streptomyces avidinii) (UniProt P22629); assay: streptavidin binders on small-molecule microarray, primary screen, artefact control for SMM compound annotation, biophysical, 635/667 nm fluorescence (AID 1147); conditions: streptavidin binding, higher = more signal;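 also: signal reflects streptavidin binding to arrayed compounds as a control protein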
# [6] = small-molecule binders of probe aInhba, primary screen, biochemical, small-molecule microarray, 635/667 nm fluorescence (AID 1148); conditions: higher = more signal;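 also: score merges 667nm spot fluorescence with signal-to-noise for antibody binding to printed compounds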
# Torsin-1A (Homo sapiens) [7] = target: Torsin-1A (Homo sapiens) (UniProt O14656); assay: torsin A binders from cell lysate, primary screen, small-molecule microarray, wild-type, 635/667 nm (AID 1149); conditions: COS7 hTOR1A-WT lysate, 635 nm fluorescence, higher = more signal
# Torsin-1A (Homo sapiens) [8] = target: Torsin-1A (Homo sapiens) (UniProt O14656); assay: small-molecule binders of mutant TOR1A in lysate, primary screen, cell lysate, small-molecule microarray, COS7 lysate, 635/667 nm fluorescence (AID 1150); conditions: COS7 hTOR1A mutant lysate, 635 nm fluorescence, higher = more signal;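 also: score pools 667 nm emission and signal to noise measuring lysate protein binding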
# [9] = tested on: Sonic hedgehog protein (Shh); assay: small-molecule binders of Shh protein, primary screen, biochemical, small-molecule microarray, 635/667 nm fluorescence (AID 1151); conditions: small-molecule microarray binding, 635 nm fluorescence; higher = more signal;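 also: Shh protein binding to compounds spotted on small-molecule microarray slides; score combines spot fluorescence intensity with signal-to-noise across triplicate slides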
# Sequence of Streptavidin (Streptomyces avidinii) (P22629 whole entry, looked up): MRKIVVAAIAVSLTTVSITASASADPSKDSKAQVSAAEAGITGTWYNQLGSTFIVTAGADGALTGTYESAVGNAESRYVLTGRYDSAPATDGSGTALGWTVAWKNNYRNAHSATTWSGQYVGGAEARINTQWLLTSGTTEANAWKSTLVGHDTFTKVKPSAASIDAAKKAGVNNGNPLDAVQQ
# Sequence of Torsin-1A (Homo sapiens) (O14656 whole entry, looked up): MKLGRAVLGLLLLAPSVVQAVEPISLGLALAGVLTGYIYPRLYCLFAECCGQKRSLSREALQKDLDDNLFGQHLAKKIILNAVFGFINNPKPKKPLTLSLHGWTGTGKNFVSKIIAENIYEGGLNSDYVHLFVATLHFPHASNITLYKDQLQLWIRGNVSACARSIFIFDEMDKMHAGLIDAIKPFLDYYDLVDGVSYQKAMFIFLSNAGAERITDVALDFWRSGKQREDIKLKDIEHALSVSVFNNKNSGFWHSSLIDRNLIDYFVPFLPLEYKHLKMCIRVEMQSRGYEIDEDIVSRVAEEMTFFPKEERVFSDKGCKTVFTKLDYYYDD
Compound,composite z-score [1],z-score [2],z-score [3],z-score [4],composite z-score [5],composite z-score [6],composite z-score (Torsin-1A (Homo sapiens) [7]),composite z-score (Torsin-1A (Homo sapiens) [8]),composite z-score [9]
CCN1C(C)=C(C(=O)OC)[C@@H](c2ccccc2)N2C(=O)[C@@]3(C(=O)OC)O[C@@]12[C@@H]1C(=O)N(c2ccccc2)C(=O)[C@@H]13,0.313,-1.77 (inactive),0.384 (inactive),-1.28 (inactive),0.424,-0.211,0.224,0.644,0.798
Cc1ccc(N2C(=O)c3ccccc3[C@@H](C(=O)NCc3ccccc3)[C@@H]2c2ccc(CO)cc2)nc1,0.0687,-1.54 (inactive),-0.0888 (inactive),-1.02 (inactive),-0.524,0.0028,0.628,0.276,0.311
C/C(=N\O)C(=O)NCCCCCNC(=O)OCc1ccccc1,0.321,-0.564 (inactive),1.67 (inactive),-1.47 (inactive),1.24,-0.0471,0.228,0.173,0.371
C=C(/C(=C/C[C@@H](OC(=O)c1ccncc1)c1ccc(CO)o1)c1cnc2ccccc2c1)C(C)C,0.117,-1.35 (inactive),2.21 (inactive),-0.42 (inactive),1.72,0.0464,0.165,0.475,1.15
C=CCc1cccc([C@H]2N[C@H](C(=O)O)CC[C@@H]2C)c1,0.023,0.0815 (inactive),1.46 (inactive),-0.675 (inactive),-0.0599,-0.101,0.352,0.122,1.54
CCOC(=O)C[C@H]1[C@H](OC(=O)c2ccccc2-c2ccccc2)[C@@H](NC(=O)C2CCCCC2)c2cc(OCCCO)ccc2N1C(=O)c1ccccc1,0.364,-0.781 (inactive),10.2 (active),-0.278 (inactive),0.0739,0.0131,0.128,0.197,1.1
C=CCN1C(=O)[C@@]2(O[C@@H](CCn3cc([C@H](O)c4ccccc4)nn3)[C@H]([Si](C)(C)c3ccc(OC)cc3)[C@H]2C)c2cc(N3CCOC3=O)ccc21,-0.0882,-6.15 (inactive),8.19 (active),-1.73 (inactive),-0.349,-0.157,0.0712,0.557,0.185
C[C@H]1COC(=O)[C@@H]2CCCN2C(=O)[C@@H](C)COC(=O)[C@@H]2CCCN2C1=O,0.0246,-0.0001 (inactive),0.613 (inactive),-0.881 (inactive),-0.269,0.0086,-0.213,0.25,0.355
C=CC(=O)O[C@@H](Cc1ccccc1)[C@H]1C2C=CCCC=C2CN1Cc1cccc(Cl)c1 (stereo partly drawn),-0.172,-0.904 (inactive),1.03 (inactive),-0.678 (inactive),-0.575,-0.082,-0.471,0.393,-0.0211
CO[C@H]1COC(=O)CC=C[C@@H](C)COC(=O)[C@@H](C)NC(=O)CC=C[C@@H]1C,0.272,-3.48 (inactive),0.608 (inactive),-1.09 (inactive),-0.697,-0.218,2.49,0.711,2.06
COc1cc(CO)cc(I)c1O[C@H]1C=C(C(=O)NCCO)C[C@@H](NCCc2c[nH]c3ccccc23)[C@@H]1O,0.241,-3.34 (inactive),2.29 (inactive),-2.33 (inactive),0.0072,-0.0954,0.75,0.237,0.888
COc1cccc([C@H]2N[C@H](C(=O)O)CC[C@@H]2C)c1,0.04,-3.79 (inactive),-0.167 (inactive),-1.61 (inactive),0.158,-0.111,0.386,0.403,-0.0276
Cc1ccc(S(=O)(=O)N[C@H]2COC(=O)CC=C[C@H](C)COC(=O)N[C@@H](C)C(=O)CC=C[C@@H]2C)cc1,0.177,-1.67 (inactive),1.6 (inactive),-0.933 (inactive),-0.184,-0.142,0.771,0.555,1.01
Cc1ccc(S[C@]2(C(=O)NCCCN(C)C)CC(=O)N(C3CCCCC3)[C@@H]2c2ccc(CO)cc2I)cc1,-0.056,-6.58 (inactive),-0.0243 (inactive),1.42 (inactive),-0.806,-0.128,0.0029,0.0812,0.0709
CN(C)C(=O)[C@@]1(Cc2ccccc2N=[N+]=[N-])N=C(c2ccc(OCCCO)cc2)O[C@H]1c1ccccc1CN=[N+]=[N-],0.549,-3.09 (inactive),1.65 (inactive),-1.39 (inactive),1.41,0.372,0.477,1.24,0.397
C=CCN1C(=O)[C@]2(O[C@H](CCn3cc(CCO)nn3)[C@@H]([Si](C)(C)c3ccc(OC)cc3)[C@@H]2C)c2cc(NC(=O)c3ccc(OC)cc3)ccc21,0.46,-4.16 (inactive),7.29 (inactive),-1.63 (inactive),0.132,-0.0598,1.06,0.66,1.61

Compound,composite z-score [1],z-score [2],z-score [3],z-score [4],composite z-score [5],composite z-score [6],composite z-score (Torsin-1A (Homo sapiens) [7]),composite z-score (Torsin-1A (Homo sapiens) [8]),composite z-score [9]
COc1cc([C@@H]2N[C@H](C(=O)O)Cc3c2[nH]c2ccccc32)cc(OC)c1OC,0.102,-1.81 (inactive),0.108 (inactive),-1.69 (inactive),0.0855,-0.0102,0.257,0.285,0.342
O=C1O[C@@H](c2ccccc2)[C@@H](c2ccccc2)N2[C@@H](c3ccccc3OCCO)[C@]3(C(=O)Nc4ccc(C#CC5=CCCCC5)cc43)[C@@H](C(=O)O)[C@H]12,0.26,-4.37 (inactive),0.245 (inactive),13.7 (active),0.841,-0.0006,0.13,0.261,0.195
C=CCNC(=O)[C@@H]1[C@H]2C(=O)O[C@H](c3ccccc3)[C@H](c3ccccc3)N2[C@H](c2ccc(OCCO)cc2)[C@@]12C(=O)N(C(=O)OCCOC)c1ccc(C#CC3(O)CCCCCC3)cc12,0.281,-6.19 (inactive),-0.87 (inactive),-1.59 (inactive),0.788,0.167,0.42,0.469,1.1
CC/C=C/C(=O)N(C[C@@H]1CCCO1)[C@@H]1CC(C(=O)NCCO)=C[C@H](Oc2c(I)cc(CO)cc2OC)[C@H]1O,-0.0308,-1.97 (inactive),0.858 (inactive),-2.41 (inactive),-0.0512,-0.128,0.553,0.267,0.239
O=C(NCc1ccccc1)[C@@]1(CCS(=O)(=O)c2ccccc2)COC(c2ccc(OCCCO)cc2)=N1,0.23,-3.07 (inactive),-0.137 (inactive),-2.67 (inactive),2,0.281,0.911,0.576,0.331
COCCOC(=O)N1C(=O)[C@@]2(c3cc(C#CCNC(N)=O)ccc31)[C@H](c1ccc(OCCO)cc1)N1[C@H](c3ccccc3)[C@H](c3ccccc3)OC(=O)[C@H]1[C@@H]2C(=O)Nc1nc2ccccc2s1,0.483,-1.6 (inactive),0.627 (inactive),-1.2 (inactive),0.422,-0.224,0.72,0.471,1.6
C[C@@H]1NC(=O)CC=C[C@@H](C)[C@@H]2C=C[C@H](O)[C@@H](COC(=O)[C@H](C)NC(=O)CC=C[C@@H](C)[C@@H]3C=C[C@H](O)[C@@H](COC1=O)O3)O2,0.0414,-3.48 (inactive),-0.925 (inactive),-0.89 (inactive),-0.664,-0.0581,0.436,0.104,1.04
[N-]=[N+]=Nc1ccccc1C[C@@]1(C(=O)N2CCOCC2)N=C(c2ccc(OCCCO)cc2)O[C@@H]1c1ccccc1N=[N+]=[N-],0.372,-5.17 (inactive),2.75 (inactive),-1.37 (inactive),0.955,0.0982,0.644,0.407,0.174
CC(C)[Si]1(C(C)C)OCc2cc(C3CC3)nc(-c3ccccc3)c21,-0.125,-1.63 (inactive),0.339 (inactive),-1.08 (inactive),-0.0842,-0.108,0.188,0.127,0.545
CO[C@H]1COC(=O)CC=C[C@H](C)[C@@H](OC)COC(=O)[C@H](Cc2ccccc2)NC(=O)CC=C[C@@H]1C,-0.359,-0.89 (inactive),0.248 (inactive),-0.802 (inactive),-0.234,-0.408,0.45,0.593,2.05
CO[C@H]1COC(=O)CC=C[C@H](C)COC(=O)[C@@H](OCc2ccccc2)C=C[C@@H]1C,-0.192,-4.32 (inactive),0.252 (inactive),-1.2 (inactive),0.846,-0.29,2.67,2.29,2.06
[N-]=[N+]=NCc1ccccc1C[C@@]1(C(=O)N2CCOCC2)N=C(c2ccc(OCCCO)cc2)O[C@@H]1c1ccccc1N=[N+]=[N-],0.994,-3.63 (inactive),0.218 (inactive),-1.23 (inactive),1.43,0.421,0.783,0.987,0.144
CO[C@H]1COC(=O)[C@H](C)NC(=O)CC=C[C@@H](C)[C@H](NS(=O)(=O)c2ccc(C)cc2)COC(=O)CC=C[C@@H]1C,-0.0879,-0.831 (inactive),0.429 (inactive),-1.27 (inactive),-0.052,-0.123,0.961,0.0627,1.38
COCCOC(=O)N1C(=O)[C@@]2(c3ccccc31)[C@H](C(=O)N1CCc3cc(OC)c(OC)cc3C1)[C@H]1C(=O)O[C@H](c3ccccc3)[C@H](c3ccccc3)N1[C@@H]2c1ccccc1OCCO,0.0374,-3.27 (inactive),-0.183 (inactive),-1.12 (inactive),0.686,0.0228,0.435,0.243,1.38
CC(C)[Si](OCCCNS(=O)(=O)c1ccc(Br)cc1)(C(C)C)C(C)C,0.0488,-5.53 (inactive),-0.752 (inactive),-0.4 (inactive),0.623,0.0161,0.923,0.31,0.72
C=CC[C@]1(C(=O)NCC(O)CO)N=C(c2ccc(OCCCO)cc2)O[C@H]1c1ccccc1 (stereo partly drawn),0.621,-0.371 (inactive),1.37 (inactive),-0.804 (inactive),0.0012,-0.146,2.71,3.09,-0.559
